Compound activity from PubChem BioAssay.
GCN5L2 inh – qHTS Assay for Inhibitors of GCN5L2 | Potency, µM (titrated, usually from 58.9 µM), inactives show at the top dose activity change, negative = inhibition, hits mostly inhibitors | Histone acetyltransferase KAT2A (Homo sapiens), Q92830 | GCN5L2 HAT assay, ThioGlo1 CoA-SH fluorescence | AID 504327, 2011 | 0.21% of 390,000 active; further: on the % scale 0 is the no-effect control and ±100 the full control effect
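Fluorescence readout, Ex340nm/Em540nm: ThioGlo1 (50uM final) reacts with free CoA thiol released as 20nM GCN5L2 acetylates H3(1-25) peptide (75uM) using acetyl-CoA (70uM). Compound and enzyme sat 15 min beforehand; 20 min room-temperature reaction.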
PLK1 PBD inh – qHTS for Inhibitors of PLK1-PDB (polo-like kinase 1 - polo-box domain): Primary Screen; Plk1 PBD binding of FITC phosphopeptide, fluorescence polarization; Potency, µM, for inactives: max response, negative = inhibition, usual class: inhibitors; 2.8% of 360,000 active; AID 720504, 2013; further: series mostly up to about 57 µM; on the % scale 0 is the no-effect control and ±100 the full control effect; nearly all actives have a fitted effect of over 65% in size
VDR inhibitor – Inhibitors of the vitamin D receptor (VDR): qHTS. VDR-SRC2-3 peptide fluorescence polarization, 2 h. Potency, µM, for inactives: max response, negative = inhibition, most hits filed as inhibitors. 0.93% of 400,000 active. AID 504847, 2011; further: on the % scale 0 is the no-effect control and ±100 the full control effect
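Compounds are added to VDR with labelled SRC2-3 coactivator peptide and held 2 h at room temperature. Inhibition of the VDR–peptide interaction is then read as a change in fluorescence polarization.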
PTAP TSG101 blk – qHTS Assay for Iinhibitors of HIV-1 Budding by Blocking the Interaction of PTAP/TSG101 | Fluorescence polarization, FITC-PTAP peptide / Tsg101 binding | Tumor susceptibility gene 101 protein (Homo sapiens), Q99816 | Potency, µM (highest dose often 115 µM), for inactives: top-dose activity change, negative = inhibition, hits mostly inhibitors | 340,000 tested, under 10 active; active means well fitted inhibition curve with a large enough effect in the main read-out, with a control signal flat, not every such curve was filed as active; inconclusive means small, poorly fitted or top-dose-only effect, or effect the other way, or a change in a side signal; inactive means no such curve, though single readings can be large or run the other way; further: % of control where 0% means no effect
Target sequence (Q99816 whole entry, looked up): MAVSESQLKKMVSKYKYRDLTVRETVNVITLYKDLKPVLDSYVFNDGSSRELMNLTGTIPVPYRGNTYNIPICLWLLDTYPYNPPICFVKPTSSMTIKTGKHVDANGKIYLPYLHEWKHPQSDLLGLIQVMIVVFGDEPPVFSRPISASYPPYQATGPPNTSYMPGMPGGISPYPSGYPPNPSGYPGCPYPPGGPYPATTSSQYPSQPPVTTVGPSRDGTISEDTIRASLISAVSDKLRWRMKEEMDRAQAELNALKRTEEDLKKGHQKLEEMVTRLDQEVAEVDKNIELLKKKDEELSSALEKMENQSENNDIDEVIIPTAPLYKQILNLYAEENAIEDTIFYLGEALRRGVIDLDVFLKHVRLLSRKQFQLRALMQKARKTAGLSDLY
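Steps: Tsg101 binding domain dispensed (10 uM final), compounds pinned in DMSO, FITC-labeled PTAP-motif peptide added (50 nM final); after 20 min binding at room temperature, polarization measured.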
USP1 inh – Inhibitors of USP1/UAF1: Primary Screen | 0.23% of 390,000 active | Ubiquitin carboxyl-terminal hydrolase 1 (Homo sapiens), O94782 | recombinant USP1/UAF1, Ub-Rhodamine cleavage fluorescence | AID 743255, 2014 | Potency, µM (top dose mostly 57.1 µM), for the others: at the top dose activity change, negative = inhibition, actives largely listed as inhibitors; further: on the % scale 0 is the no-effect control and ±100 the full control effect; nearly all actives have a fitted effect of over 60% in size
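USP1/UAF1 complex at 1 nM was preincubated with compound for 15 min at room temperature, then Ub-Rho substrate (150nM final) was added. Fluorescence (480/540 nm) was read kinetically, 6 reads every 60 seconds.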
* marks the source's active call; other numbers are inactive results; ? = inconclusive; . = no result given; ! = not active in a repeat. In the library only some 3% were active in any assay of this set; here they are far more common. Unless noted, the call rests on the fitted dose curve; in most records, active means well fitted curve in the direction sought with a large enough effect; inconclusive means small, poorly fitted or top-dose-only effect, or another doubt; inactive means no such curve, though single readings can be large; an effect the other way counts as inactive or inconclusive. Potency means the concentration at half of the fitted maximal effect.

SMILES	GCN5L2 inh	PLK1 PBD inh	VDR inhibitor	PTAP TSG101 blk	USP1 inh
Cc1sc2nc(SCC(=O)Nc3ccc(S(N)(=O)=O)cc3)[nH]c(=O)c2c1C	?	-13%	3%	-2%	-23%
CCOC(=O)C(CC)(CC)C(=O)/C=C/c1cccc(Br)c1	.	-5%	79µM*	-1%	-21%
CC(=O)Nc1ccc(S(=O)(=O)NNC(=O)c2ccc([N+](=O)[O-])cc2)cc1	-2%	-2%	3%	3%	-17%
COc1ccc(C2C3C=CCC(c4cccc(/C=C/c5ccccc5)c4)C3C(=O)N2Cc2ccccc2)cc1Cl (stereo unspecified)	.	.	10%	.	.
NCCC[C@@H](CC(=O)N[C@@H]1CCNC[C@H]1C(=O)N[C@H](CC(=O)N[C@@H](CCC(=O)O)CC(=O)O)Cc1ccccc1)NC(=O)C[C@H](CO)NC(=O)[C@@H]1CCCC[C@H]1N	.	.	5%	.	.
COC(=O)[C@@H]1C(c2c(OC)cc(OC)cc2OC)=NO[C@H]1C(=O)OC	-1%	-6%	3%	-4%	-15%
O=C(CSc1ncc(S(=O)(=O)c2ccc(Cl)cc2)c(=O)[nH]1)Nc1cccc(C(F)(F)F)c1	-7%	.	?	.	-26%
CCOC(=O)CNC(=O)CSc1nc(-c2cccc(C)c2)ns1	-17%	11µM*	79µM*	-8%	-19%
COc1ccccc1C(=O)NC(=O)Nc1ccc(-n2nc(C(F)(F)F)cc2C(F)(F)F)cc1	-1%	.	1%	.	59%
CO/N=C/NC(=O)c1ccc([N+](=O)[O-])c(CS(=O)(=O)c2ccc(Cl)cc2)c1	-11%	3µM*	?	0%	-16%
O=C(O)C1Sc2[nH]c(=O)sc2C2c3ccc(O)cc3OC(=O)C12 (stereo unspecified)	0%	30µM*	0%	-3%	?
Cc1cc(=O)oc2cc(O)c(O)cc12	-21%	.	3%	.	.
CCOC(=O)c1cc([N+](=O)[O-])cc([N+](=O)[O-])c1Sc1ncnc2nc[nH]c12	.	21µM*	50µM*	-1%	-13%
CCOc1cc(/C=N/n2c(COc3ccccc3)n[nH]c2=S)ccc1O	1%	-8%	-12%	0%	-23%
Cc1cnc(CNc2cc(-c3ccoc3)ncn2)cn1	-6%	.	45µM*	.	.
CC(=O)N1c2ccc(S(=O)(=O)NCCC(=O)NCCc3ccc(C)cc3)cc2CC1C (stereo unspecified)	-4%	30µM*	?	-7%	-19%
O=C(Nc1nc2ccc(F)cc2s1)c1nc(S(=O)(=O)Cc2ccccc2F)ncc1Cl	-22%	.	?	.	-28%
COc1ccc(-n2c(=O)c3c(C)c(C)sc3n(Cc3ccc(F)cc3)c2=O)c(OC)c1	-10%	-16%	15%	-9%	-11%
CCOC(=O)c1cccc(NC(=O)CCc2nnc3ccc(N4CCN(C)CC4)nn23)c1	-17%	24µM*	-12%	-4%	-26%
COc1ccc(OCC(=O)Sc2ccc(C)cc2)cc1	-23%	4.7µM*	?	-3%	-27%
Cc1ccc(NC(=O)Cn2nc(-c3ccc(Cl)cc3)c3ccccc3c2=O)cc1	-1%	.	8%	.	-14%
O=C(Nc1nc(=S)ss1)c1c(F)cccc1F	-8%	-4%	6%	-4%	-9%
CCOC(=O)c1c(C)[nH]c(CCC(=O)NCc2cc(Br)ccc2OC)c1C	2%	.	18%	.	-20%
CCOC(=O)c1c(C)oc2nc(C)nc(NCCCN3CCN(c4ccc(F)cc4)CC3)c12	-4%	.	12%	.	-6%
COc1cc(-c2nnc3sc(Cc4ccc(Cl)cc4)nn23)cc(OC)c1OC	.	24µM*	?	-4%	-30%
SMILES	GCN5L2 inh	PLK1 PBD inh	VDR inhibitor	PTAP TSG101 blk	USP1 inh
CS(=O)(=O)C1=NSC2=NC(=O)/C(=C\c3cccn3-c3ccccc3Cl)C(=N)N21	?	?	-22%	-2%	-22%
Cc1cc(OC(=O)c2c(C)cc(OC(=O)c3c(C)cc(O)cc3O)cc2O)cc(O)c1C(=O)O	.	30µM*	?	-5%	-11%
c1ccc(CNc2nc(-c3cccnc3)nc3ccccc23)cc1	?	-8%	18µM*!	-11%	-24%
COc1cc(C(=S)N2CCC(C(N)=O)CC2)ccc1O	-3%	27µM*	-22%	-1%	-20%
NS(=O)(=O)c1ccc(NC(=O)CSc2nc3ccccc3nc2N2CCOCC2)cc1	?	-5%	-4%	-6%	-16%
O=C(CN1CCN(S(=O)(=O)c2ccc(Br)cc2)CC1)N/N=C/c1ccc(Br)s1	-8%	24µM*	-1%	-5%	-7%
COc1cccc(-c2nc(N(C)C)c3ccccc3n2)c1	?	.	56µM*	.	.
Cn1c(=O)n(C)c2cc(NS(=O)(=O)c3ccc(C(C)(C)C)cc3)c(NCc3ccccc3)cc21	-12%	.	-9%	.	?
Cc1cc(=O)oc2cc(OCC(=O)N3CCOCC3)ccc12	?	27µM*	-15%	0%	-9%
CC1CCCCC1NC(=O)CCS(=O)(=O)c1ccc2c(c1)NC(=O)CS2 (stereo unspecified)	-3%	?	?	-2%	-18%
Cc1nn(-c2ccccc2)c(Cl)c1C1C(C#N)=C(N)Oc2c1c(C)nn2-c1ccccc1 (stereo unspecified)	-3%	-27%	-11%	-9%	-15%
COc1ccc(CN2C[C@@H](CO)O[C@@H](n3cnc4c(N5CCCC5)ncnc43)C2)cc1	.	-1%	.	.	.
O=S(=O)(NCCc1ccc(Cl)cc1)c1ccc(N2CCCCS2(=O)=O)cc1	0%	.	13%	.	-6%
C#CCSc1nccc(-c2nn(-c3ccc(C)cc3)ccc2=O)n1	-11%	27µM*	?	-1%	-13%
CCC(CC)NC(=O)COc1ccc(OC)cc1C=O	-1%	-2%	-15%	1%	-13%
O=C(CCc1nc2ccccc2s1)NC1CCOC1=O (stereo unspecified)	-5%	24µM*	-16%	-7%	-22%
CC(=O)Nc1ccc(Oc2cc(NC(C)=O)cc([N+](=O)[O-])c2)cc1	-10%	7.5µM*	?	0%	-10%
CCOC(=O)c1c(NC(=O)c2cc3nc(-c4ccc(OC)cc4)cc(C(F)(F)F)n3n2)sc2c1CCC(C)C2 (stereo unspecified)	11%	.	6%	.	?
Cc1ccc(C(C)C)c(OCc2ccc(C(=O)N/N=C/c3ccc(C(=O)O)cc3)cc2)c1	-2%	24µM*	-4%	-1%	-22%
